# From PubChem BioAssay (EPA / NIEHS)
# Activity calls are given as the source filed them. Rule for the calls: active = hit-call score of the fitted dose curve at least 0.9, where 1 is the maximum; inactive = score below 0.9.
# How the values were obtained:
# Conditions in all cases: mRNA level, 48 h; actives raise or lower the signal
# [1] = read-out: Glutamate-cysteine ligase regulatory (GCLM), GCLM (gene 2730); experiment: LTEA_HepaRG_GCLM: Life Technologies and Expression Analysis (LTEA) Assay for Glutamate-cysteine ligase regulatory (GCLM) using HepaRG (AID 2283500)
# How it was run: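 HepaRG, 48 h dosing, 100 uM top, half-log x8, 0.5% DMSO vehicle. Readout: GCLM mRNA by TaqMan qRT-PCR, housekeeping-normalized (ACTB/GAPDH/POLR2A). Curves fit bidirectionally vs DMSO baseline.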
# [2] = read-out: Glutathione S-transferase M3 (GSTM3), GSTM3 (gene 2947); experiment: LTEA_HepaRG_GSTM3: Life Technologies and Expression Analysis (LTEA) Assay for Glutathione S-transferase M3 (GSTM3) using HepaRG (AID 2283501)
# How it was run: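 Differentiated human HepaRG cells were exposed in duplicate for 48 h in serum-free induction medium, 8 points from 100 uM top in half-log steps, 0.5% DMSO. GSTM3 mRNA was measured by TaqMan qRT-PCR, normalized to ACTB, GAPDH and POLR2A; bidirectional fit versus DMSO.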
# [3] = read-out: Heat shock 70 kDa protein 1 (HSPA1A), gene 3303; experiment: LTEA_HepaRG_HSPA1A: Life Technologies and Expression Analysis (LTEA) Assay for Heat shock 70 kDa protein 1 (HSPA1A) using HepaRG (AID 2283502)
# How it was run: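 HepaRG, 48 h exposure, 8-pt half-log CRC from 100 uM in 0.5% DMSO, duplicates. Readout: TaqMan qRT-PCR of HSPA1A mRNA, housekeeping-normalized (ACTB/GAPDH/POLR2A). Bidirectional fit vs 0.5% DMSO baseline.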
# [4] = read-out: Hypoxia-inducible factor 1-alpha (Homo sapiens) (UniProt Q16665); experiment: LTEA_HepaRG_HIF1A: Life Technologies and Expression Analysis (LTEA) Assay for Hypoxia-inducible factor 1 (HIF1A) Trancription factor using HepaRG (AID 2283503)
# How it was run: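 Gain- or loss-of-signal HIF1A mRNA changes are fitted against a DMSO baseline. HepaRG cultures receive eight concentrations, highest 100 uM, for 48 h in serum-free induction medium with 0.5% DMSO.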
# [5] = read-out: 3-Hydroxy-3-Methylglutaryl-CoA Synthase 2 (HMGCS2), HMGCS2 (gene 3158); experiment: LTEA_HepaRG_HMGCS2: Life Technologies and Expression Analysis (LTEA) Assay for 3-Hydroxy-3-Methylglutaryl-CoA Synthase 2 (HMGCS2) using HepaRG (AID 2283504)
# How it was run: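 Human HepaRG cells in serum-free induction medium were exposed in duplicate for 48 h to 8-point half-log series from 100 uM top in 0.5% DMSO. HMGCS2 mRNA measured by TaqMan qRT-PCR, normalised to ACTB, GAPDH, POLR2A; bidirectional fit versus DMSO.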
# HGF (gene 3082) = experiment: LTEA_HepaRG_HGF: Life Technologies and Expression Analysis (LTEA) Assay for Hepatocyte Growth Facto (HGF) using HepaRG (AID 2283505)
# How it was run: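 Differentiated HepaRG cells in serum-free induction medium exposed 48 h in duplicate, 8 half-log concentrations from 100 uM in 0.5% DMSO. HGF mRNA by qRT-PCR, normalised to ACTB, GAPDH, POLR2A; bidirectional fitting.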
# [6] = read-out: Insulin Like Growth Factor 1 (IGF1), IGF1 (gene 3479); experiment: LTEA_HepaRG_IGF1: Life Technologies and Expression Analysis (LTEA) Assay for Insulin Like Growth Factor 1 (IGF1) using HepaRG (AID 2283506)
# How it was run: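 qRT-PCR readout of IGF1 mRNA, normalized to three housekeeping genes, after 48 h chemical exposure of HepaRG cells. Concentrations: 8-point half-log series, top 100 uM, 0.5% DMSO vehicle. Gain or loss fitted against DMSO baseline.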
# [7] = read-out: Intercellular Adhesion Molecule 1 (ICAM1), ICAM1 (gene 3383); experiment: LTEA_HepaRG_ICAM1: Life Technologies and Expression Analysis (LTEA) Assay for Intercellular Adhesion Molecule 1 (ICAM1) using HepaRG (AID 2283507)
# How it was run: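 Differentiated human HepaRG cells in serum-free induction medium exposed 48 h in duplicate to 8 half-log concentrations (top 100 uM, 0.5% DMSO). ICAM1 mRNA quantified by TaqMan qRT-PCR, normalized to ACTB, GAPDH and POLR2A; bidirectional fitting versus DMSO.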
# [8] = read-out: Insulin-like growth factor-binding protein 1 (IGFBP1), IGFBP1 (gene 3484); experiment: LTEA_HepaRG_IGFBP1: Life Technologies and Expression Analysis (LTEA) Assay for Insulin-like growth factor-binding protein 1 (IGFBP1) using HepaRG (AID 2283508)
# How it was run: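 HepaRG cells, plated 48 h then switched to serum-free induction medium, exposed in duplicate for 48 h to 8-point half-log series from 100 uM in 0.5% DMSO. mRNA measured by qRT-PCR, normalized to ACTB/GAPDH/POLR2A; bidirectional fit versus DMSO.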
# [9] = read-out: Interleukin 6 (IL6), IL6 (gene 3569); experiment: LTEA_HepaRG_IL6: Life Technologies and Expression Analysis (LTEA) Assay for Interleukin 6 (IL6) using HepaRG (AID 2283509)
# How it was run: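 qRT-PCR read-out of IL6 transcript, normalized to three housekeeping genes, after 48 h chemical exposure of HepaRG cells; 8-point half-log series, top 100 uM, 0.5% DMSO vehicle. Bidirectional curve fitting against DMSO baseline.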
# [10] = read-out: Interleukin 6 Receptor (IL6R), IL6R (gene 3570); experiment: LTEA_HepaRG_IL6R: Life Technologies and Expression Analysis (LTEA) Assay for Interleukin 6 Receptor (IL6R) using HepaRG (AID 2283510)
# How it was run: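 HepaRG, 48 h exposure, 8-pt half-log series, top 100 uM, 0.5% DMSO vehicle, duplicates. Read-out: TaqMan qRT-PCR of IL6R transcript, housekeeping-gene normalized. Gain or loss fitted relative to DMSO baseline.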
# [11] = read-out: Potassium channel subfamily K member 1 (KCNK1), KCNK1 (gene 3775); experiment: LTEA_HepaRG_KCNK1: Life Technologies and Expression Analysis (LTEA) Assay for Potassium channel subfamily K member 1 (KCNK1) using HepaRG (AID 2283511)
# How it was run: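 HepaRG, 48 h exposure, 8-pt half-log series top 100 uM, 0.5% DMSO vehicle, duplicates. Readout: KCNK1 transcript by qRT-PCR (Fluidigm array), housekeeping-normalized; bidirectional curve fit relative to DMSO baseline.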
# [12] = read-out: Keratin 19 (KRT19), KRT19 (gene 3880); experiment: LTEA_HepaRG_KRT19: Life Technologies and Expression Analysis (LTEA) Assay for Keratin 19 (KRT19) using HepaRG (AID 2283512)
# How it was run: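 Differentiated HepaRG cells in serum-free induction medium, exposed 48 h in duplicate to 8 half-log concentrations up to 100 uM in 0.5% DMSO. KRT19 mRNA by qRT-PCR, normalized to ACTB, GAPDH, POLR2A; bidirectional fit vs DMSO.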
# [13] = read-out: JUN Transcription Factor, JUN (gene 3725); experiment: LTEA_HepaRG_JUN: Life Technologies and Expression Analysis (LTEA) Assay for JUN Transcription Factor using HepaRG (AID 2283513)
# How it was run: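 HepaRG, 48 h exposure, 8-pt half-log series top 100 uM, 0.5% DMSO, duplicate. JUN mRNA by qRT-PCR (Fluidigm), housekeeping-normalized (ACTB/GAPDH/POLR2A); bidirectional curve fit vs DMSO baseline.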
# [14] = read-out: Lipase C (LIPC), LIPC (gene 3990); experiment: LTEA_HepaRG_LIPC: Life Technologies and Expression Analysis (LTEA) Assay for Lipase C (LIPC) using HepaRG (AID 2283514)
# How it was run: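 HepaRG, 48 h exposure, 8-pt half-log series from 100 uM in 0.5% DMSO, duplicates. Readout: LIPC mRNA by Fluidigm qRT-PCR, housekeeping-normalized (ACTB/GAPDH/POLR2A). Gain or loss fitted bidirectionally against DMSO baseline.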
# [15] = read-out: Lipoprotein lipase (LPL), LPL (gene 4023); experiment: LTEA_HepaRG_LPL: Life Technologies and Expression Analysis (LTEA) Assay for Lipoprotein lipase (LPL) using HepaRG (AID 2283515)
# How it was run: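 HepaRG, 48 h exposure, 8-pt half-log dilutions from 100 uM, 0.5% DMSO vehicle, duplicates; qRT-PCR (Fluidigm array) of LPL mRNA vs housekeeping genes; bidirectional curve fit relative to DMSO baseline.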
# [16] = read-out: MicroRNA 122 (MIR122), gene 406906; experiment: LTEA_HepaRG_MIR122: Life Technologies and Expression Analysis (LTEA) Assay for MicroRNA 122 (MIR122) using HepaRG (AID 2283516); note: the transcript read is the microRNA miR-122
# How it was run: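 qRT-PCR read-out (TaqMan, Fluidigm array), normalized to three housekeeping genes; HepaRG cells dosed 48 h at 8 concentrations up to 100 uM in 0.5% DMSO, duplicate; gain or loss fitted against DMSO baseline.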
# [17] = read-out: matrix metalloproteinase-10 (MMP10), MMP10 (gene 4319); experiment: LTEA_HepaRG_MMP10: Life Technologies and Expression Analysis (LTEA) Assay for matrix metalloproteinase-10 (MMP10) using HepaRG (AID 2283517)
# How it was run: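 Transcript levels come from Fluidigm qRT-PCR normalized to three housekeeping genes, with curves fitted bidirectionally against 0.5% DMSO. Human HepaRG cells were dosed for 48 hours at concentrations up to 100 uM.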
# MYC, MYC (gene 4609) = experiment: LTEA_HepaRG_MYC: Life Technologies and Expression Analysis (LTEA) Assay for MYC using HepaRG (AID 2283518)
# How it was run: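 Differentiated HepaRG cells exposed 48 h in serum-free induction medium to 8 concentrations (top 100 uM, half-log steps; 0.5% DMSO), duplicate. MYC mRNA measured by Fluidigm qRT-PCR, normalized to ACTB, GAPDH, POLR2A; bidirectional fit versus DMSO.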
# [18] = read-out: matrix metalloproteinase-3 (MMP3), MMP3 (gene 4314); experiment: LTEA_HepaRG_MMP3: Life Technologies and Expression Analysis (LTEA) Assay for matrix metalloproteinase-3 (MMP3) using HepaRG (AID 2283519)
# How it was run: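 qRT-PCR read-out of MMP3 mRNA (normalised to three housekeeping genes) in HepaRG liver cells after 48 h chemical exposure; 8-point half-log series, top 100 uM, 0.5% DMSO vehicle. Bidirectional curve fitting against DMSO baseline.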
# Hypoxia-inducible factor 1-alpha (Homo sapiens), sequence (Q16665 whole entry, looked up): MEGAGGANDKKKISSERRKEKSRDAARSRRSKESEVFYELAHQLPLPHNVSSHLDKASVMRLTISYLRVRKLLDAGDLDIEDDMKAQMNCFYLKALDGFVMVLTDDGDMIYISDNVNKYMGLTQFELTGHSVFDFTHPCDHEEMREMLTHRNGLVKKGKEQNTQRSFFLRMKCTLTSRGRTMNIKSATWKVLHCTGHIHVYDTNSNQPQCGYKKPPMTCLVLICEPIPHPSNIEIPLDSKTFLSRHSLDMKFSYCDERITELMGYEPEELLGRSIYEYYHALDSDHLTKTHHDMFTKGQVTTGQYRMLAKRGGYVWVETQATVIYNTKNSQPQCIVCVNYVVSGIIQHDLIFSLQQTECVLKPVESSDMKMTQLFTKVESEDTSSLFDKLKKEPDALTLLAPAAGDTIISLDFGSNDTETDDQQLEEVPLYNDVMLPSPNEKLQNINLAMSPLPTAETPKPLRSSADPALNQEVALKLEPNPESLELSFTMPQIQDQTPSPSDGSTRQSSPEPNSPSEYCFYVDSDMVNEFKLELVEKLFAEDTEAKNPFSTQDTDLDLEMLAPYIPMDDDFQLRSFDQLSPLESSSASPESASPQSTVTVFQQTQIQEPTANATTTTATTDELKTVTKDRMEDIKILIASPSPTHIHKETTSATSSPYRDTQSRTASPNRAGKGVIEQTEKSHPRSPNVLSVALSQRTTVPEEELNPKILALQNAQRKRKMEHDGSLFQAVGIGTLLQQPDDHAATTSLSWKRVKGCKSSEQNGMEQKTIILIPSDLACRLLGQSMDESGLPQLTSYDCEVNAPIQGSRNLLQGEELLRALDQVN
structure (smiles),measurement,setting,value
O=C1C2CC=CCC2C(=O)N1SC(Cl)(Cl)Cl (centres undefined),outcome,[1],inactive
same,outcome,[2],inactive
same,outcome,[3],inactive
same,outcome,[4],inactive
same,outcome,[5],inactive
same,outcome,HGF (gene 3082),inactive
same,outcome,[6],inactive
same,outcome,[7],inactive
same,AC50,[8],20.2 µM (active)
same,outcome,[9],inactive
same,outcome,[10],inactive
same,outcome,[11],inactive
same,outcome,[12],inactive
same,outcome,[13],inactive
same,AC50,[14],49.2 µM (active)
same,AC50,[15],73.5 µM (active)
same,outcome,[16],inactive
same,AC50,[17],49.2 µM (active)
same,outcome,"MYC, MYC (gene 4609)",inactive
same,outcome,[18],inactive
N#Cc1c(Cl)cccc1Cl,outcome,[1],inactive
same,outcome,[2],inactive
same,outcome,[3],inactive
same,outcome,[4],inactive
same,outcome,[5],inactive
same,outcome,[6],inactive
same,outcome,[7],inactive
same,outcome,[8],inactive
same,outcome,[9],inactive
same,outcome,[10],inactive
same,outcome,[11],inactive
same,outcome,[12],inactive
same,outcome,[13],inactive
same,outcome,[14],inactive
same,outcome,[15],inactive
same,outcome,[16],inactive
same,outcome,[17],inactive
same,outcome,"MYC, MYC (gene 4609)",inactive
same,outcome,[18],inactive
Clc1nc(Cl)nc(Nc2ccccc2Cl)n1,outcome,[1],inactive
same,outcome,[2],inactive
same,outcome,[3],inactive
same,outcome,[4],inactive
same,outcome,[5],inactive
same,outcome,HGF (gene 3082),inactive
same,outcome,[6],inactive
same,outcome,[7],inactive
same,outcome,[8],inactive
same,outcome,[9],inactive
same,outcome,[10],inactive
same,outcome,[11],inactive
same,outcome,[12],inactive
same,outcome,[13],inactive
same,outcome,[14],inactive
same,outcome,[15],inactive
same,outcome,[16],inactive
same,outcome,[17],inactive
same,outcome,"MYC, MYC (gene 4609)",inactive
same,outcome,[18],inactive
COc1cc(OC)nc(NC(=O)NS(=O)(=O)c2ncccc2OCC(F)(F)F)n1,outcome,[1],inactive
same,outcome,[2],inactive
same,AC50,[3],0.237 µM (active)
same,outcome,[4],inactive
same,outcome,[5],inactive
same,outcome,HGF (gene 3082),inactive
same,outcome,[6],inactive
same,outcome,[7],inactive
same,outcome,[8],inactive
same,outcome,[9],inactive
same,outcome,[10],inactive
same,outcome,[11],inactive
same,outcome,[12],inactive
same,outcome,[13],inactive
same,outcome,[14],inactive
same,outcome,[15],inactive
same,outcome,[16],inactive
same,outcome,[17],inactive
same,outcome,"MYC, MYC (gene 4609)",inactive
same,outcome,[18],inactive
CCC(C)n1c(=O)[nH]c(C)c(Br)c1=O (centres undefined),outcome,[1],inactive
same,outcome,[2],inactive
same,outcome,[3],inactive
same,outcome,[4],inactive
same,AC50,[5],29.2 µM (active)
same,outcome,HGF (gene 3082),inactive
same,AC50,[6],8.53 µM (active)
same,outcome,[7],inactive
same,AC50,[8],18.1 µM (active)
same,outcome,[9],inactive
same,AC50,[10],6.3 µM (active)
same,outcome,[11],inactive
same,AC50,[12],11.8 µM (active)
same,outcome,[13],inactive
same,AC50,[14],23.3 µM (active)
same,AC50,[15],14.4 µM (active)
same,AC50,[16],10.4 µM (active)
same,outcome,[17],inactive
same,AC50,"MYC, MYC (gene 4609)",24.8 µM (active)
same,outcome,[18],inactive
